In PubChem BioAssay AID651820 (National Center for Advancing Translational Sciences (NCATS), 2012):
Out of some 340,000 compounds screened, about 12,000 (3.5%) were called active. A call without a number means that no potency is given here. Inconclusive results (about 18%) are left out. Calls follow the shape of the dose curve; as a rule, active = well fitted inhibition curve with a large enough effect; inconclusive = small, poorly fitted or top-dose-only effect, or another doubt; inactive = no such curve, though single readings can be large or run the other way. For the sample, actives were picked, then their nearest neighbours and some compounds at random. Non-standard residues stand in square brackets, D forms with d. Residues, ends and D or L forms follow the SMILES beside them. ξ: configuration not given here. Ac5c = NC1(C(=O)O)CCCC1; ξS = NC(CO)C(=O)O

test: qHTS Assay for Inhibitors of Hepatitis C Virus (HCV); conditions: Huh7.5.1 HCVcc-Cre infection, luciferase reporter, 44 h; series mostly up to 41.8 µM
In short: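 Compounds are dispensed onto cells plated 4 h earlier at 1,000 per well, with HCVcc-Cre virus (about 0.5 moi) added next. Following 44 h of culture, luminescent signal is measured for 15 sec after 15 min with substrate at room temperature.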
Potency is read from the fitted curve at half-maximal effect.

SMILES | Potency
Cc1cccc(NS(=O)(=O)c2ccc(C)c(C(=O)NCc3cccnc3)c2)c1 | inactive
Cc1nc2ccccc2c(C(=O)O)c1-c1ccccn1 | inactive
CCOc1cc(-c2cc(-c3ccc(OC)cc3)nc(N)c2C#N)ccc1O | inactive
CCCCCCCCCCCCn1ccc(=N)cc1 | 0.501 µM (active)
O=C1N/C(=C/c2cccn2-c2ccccc2)C(=O)N1c1cccc(Cl)c1 | inactive
CCN1CCN(CCCCOc2ccccc2F)CC1 | inactive
C#CCOCCOCCOCCNc1nc(N2CCN(C(=O)[C@H](CCCN=C(N)N)n3cc(C(N)[C@@H](C)CC)nn3)CC2)nc(N2CCN(C(=O)[C@H](CO)n3cc([C@@H](N)C(C)C)nn3)CC2)n1 (some centres not stated) | inactive
COc1ccc2[nH]c3c(c2c1)CCN1C(=O)C(CC(=O)NCCCN(C)C)C[C@H](C(=O)N2CCOCC2)[C@@]31CCC1CCCC1 (some centres not stated) | inactive
CCOc1ccc2[nH]c(C(=O)N/N=C/c3cccc(OC)c3OC)cc2c1 | 12.6 µM (active)
COc1cccc(/C=N/Nc2cc(C)nc(-c3ccccc3O)n2)c1O | 12.6 µM (active)
Cc1ccc(CNC(=O)COC(=O)C2CCC2)cc1 | inactive
O=C(/C=C/c1ccco1)Nc1ccc(Oc2ccccc2)cc1 | 14.1 µM (active)
Cc1ccc2c(O)c(Cc3ccccc3)c(=O)[nH]c2n1 | inactive
CCOc1ccc(CCNC(=O)COC(=O)C2CCN(S(=O)(=O)c3ccccc3)CC2)cc1OCC | inactive
COCCN(Cc1ccccc1)C(=O)Cc1ccc(S(=O)(=O)N2CCOCC2)s1 | inactive
CC(Oc1cccc(Cl)c1)C(=O)Nc1ccc(S(=O)(=O)Nc2ncccn2)cc1 (configuration not stated) | inactive
CCOc1cc(-c2cc(-c3ccc(NC(C)=O)cc3)nc(N)c2C#N)ccc1O | 11.2 µM (active)
O=C1C=C(c2cccc(Cl)c2O)C[C@@H](c2ccc(F)cc2)C1 | inactive
CCCCCN1CC(O)=C(c2ccccc2)C1=N | inactive
CC(Oc1ccc(Br)cc1)C(=O)NC1CCCCCC1 (configuration not stated) | inactive
O=C(/C=C/c1ccco1)Nc1cccc(-c2nc3ccccc3[nH]2)c1 | inactive
COC(=O)C1=C(c2ccc(F)cc2OCc2ccccc2)C[C@@H]2CC[C@H]1N2C(=O)NCc1ccc2[nH]ccc2c1 | inactive
Oc1ccc(CN2CCN(c3ncccn3)CC2)cc1 | inactive
O=C(COC(=O)COc1cccc(F)c1)NCC1CCCCC1 | inactive
CCN(C(=O)CSc1nnnn1-c1ccc(OC)cc1)C1CCS(=O)(=O)C1 (configuration not stated) | inactive
COc1ccc(S(=O)(=O)N(C)CC(=O)NCCCN2CCOCC2)cc1Cl | inactive

SMILES | Potency
CC1(c2ccc(Cl)cc2Cl)NC(=O)N(CC(=O)Nc2cccnc2Cl)C1=O (configuration not stated) | inactive
O=C(c1ccncc1)N1CCN(S(=O)(=O)c2cc(C(F)(F)F)cc(C(F)(F)F)c2)CC1 | inactive
Oc1c(CN2CCN(c3ccc(F)cc3)CC2)cc(Cl)c2cccnc12 | 3.55 µM (active)
Cc1cc(O)c(Sc2ccccc2)c(=O)o1 | inactive
CC1CCN(Cc2nc(-c3ccc(Cl)cc3)no2)CC1 | inactive
COc1cccc(/C=N\NC(=O)C2=NNC(=O)C2C)c1O (configuration not stated) | inactive
Cn1c(CC(=O)NNC(=O)c2ccccc2F)nc2ccccc21 | inactive
COC(=O)C1=C(c2cccc(OCc3ccccc3)c2)C[C@@H]2CC[C@H]1N2C(=O)NNCc1ccccc1 | inactive
Cc1nc(Cl)cc(N/N=C/c2ccccc2)n1 | inactive
COC(=O)C1=C(c2ccccc2OCc2ccccc2)C[C@@H]2CC[C@H]1N2C(=O)NCc1ccc(OC)cc1 | 11.2 µM (active)
COCCCNC(=O)CC1C[C@H](C(=O)N2CCCCC2)[C@@]2(CCc3ccccc3)c3[nH]c4ccccc4c3CCN2C1=O (some centres not stated) | inactive
C=C(C)Cn1c(SCC(=O)NCc2ccco2)nc2sc3c(c2c1=O)CCC3 | 8.91 µM (active)
CN(Cc1ccccn1)Cc1nc(-c2ccc(Cl)cc2)no1 | inactive
COc1ccc(-c2ccc(CNCCCN3CCOCC3)o2)cc1Cl | 11.2 µM (active)
Cc1nc(-c2ccc(F)cc2)c(CC(=O)N(C)CC(=O)Nc2c(C)cccc2C)s1 | inactive
CCOC(=O)[C@H]1[C@H]2COc3ccccc3[C@@H]2N2C(=O)CN(Cc3ccccc3)C(=O)[C@@]12C | inactive
CC(C)(C)Nc1nc(-c2ccccn2)nc2ccccc12 | 4.47 µM (active)
COc1ccc(/C=N/NC(=O)c2cccc(C(F)(F)F)c2)cc1 | inactive
Cc1cc(C)c(C=NNc2nc3c([nH]2)c(=O)n(C)c(=O)n3C)c(C)c1 | inactive
COc1cccc(NC(=O)c2nn(C34CC5CC(CC(C5)C3)C4)cc2[N+](=O)[O-])c1 | 31.6 µM (active)
O=C1C=C(c2cccc(Cl)c2)C[C@@H](c2ccc(F)cc2)C1 | inactive
COc1cccc(/C=N/Nc2ccc(S(=O)(=O)Nc3ccccc3C(=O)O)cc2[N+](=O)[O-])c1O | inactive
O=C(Nc1ncccc1O)c1ccc(C(=O)c2ccccc2)cc1 | inactive
COc1ccc(OC)c(S(=O)(=O)Nc2c(C)nn(C)c2C)c1 | inactive
CC(=O)NCc1ccc(-c2csc(NC(=O)CCCc3nc4ccccc4c(=O)[nH]3)n2)cc1 | inactive
COc1cccc(NC(=O)c2ccc(Cn3cc([N+](=O)[O-])cn3)o2)c1 | inactive

SMILES | Potency
O=C(N=C1SC2CS(=O)(=O)CC2N1c1ccccc1)c1ccccc1 (configuration not stated) | inactive
O=C1/C(=C\c2ccsc2)NC(=S)N1c1ccccc1 | 11.2 µM (active)
N#CC1(NC(=O)COC(=O)Cc2n[nH]c(=O)c3ccccc23)CCCCC1 | inactive
NC1=NOC(=O)C1C1CCCCC1 (configuration not stated) | inactive
O=C(CSc1nc2ccc(Nc3nc(N4CCOCC4)nc(N4CCOCC4)n3)cc2s1)NCc1ccco1 | 5.01 µM (active)
COc1ccccc1/C=N\Nc1cc(C)nc(-n2nc(C)cc2C)n1 | 3.16 µM (active)
CCN1CC(CN(C)Cc2nc(-c3ccc(Cl)cc3)no2)CC1=O (configuration not stated) | 11.2 µM (active)
N#Cc1ccccc1S(=O)(=O)N1CCN(Cc2c(O)ccc3ccccc23)CC1 | inactive
CN(C)c1ccc(/C=C2\NC(=S)N(Cc3ccccc3)C2=O)cc1 | inactive
C=CCN1C=C(C(=O)c2ccccc2)C(=O)CC1 | inactive
O=C(c1cn(-c2ccccc2)nc1-c1cccnc1)N1CCN(S(=O)(=O)c2ccccc2F)CC1 | inactive
CCCCCNC(=O)Cc1ccc(OC)cc1 | inactive
O=C(CSc1nc2cc3c(cc2c(=O)n1CCC1=CCCCC1)OCO3)NCc1ccco1 | inactive
COc1ccc(S(=O)(=O)N2CCN(CC(=O)N3CCOCC3)CC2)cc1OC | inactive
O=C1C=C(c2ccnc3cc(Cl)ccc23)C[C@@H](c2ccc3c(c2)OCO3)C1 | 3.16 µM (active)
N#Cc1ccccc1S(=O)(=O)N1CCN(C(=O)c2cc(-c3ccccc3)nn2-c2ccccc2)CC1 | 11.2 µM (active)
CC(C)(C)CC(C)(C)NCC(O)COCCOc1ccc(Br)cc1 (configuration not stated) | 6.31 µM (active)
Cc1nnc(NC(=O)/C=C/c2ccco2)s1 | inactive
CN1CCN(CCCCOc2cccc3ccccc23)CC1 | 10 µM (active)
Oc1cc2c(cc1CN1CCN(c3ccccc3)CC1)OCO2 | inactive
CCOC(=O)C(CO)NC(=O)C1(NC(C)=O)CCCC1 (configuration not stated) (Ac-[Ac5c]-[ξS]-OEt) | inactive
c1ccc(-c2noc(-c3cccs3)n2)nc1 | inactive
COc1ccccc1CNC(=O)COC(=O)c1sc(C)nc1C | inactive
COc1cccc(NC(=O)COc2cccnc2[N+](=O)[O-])c1 | inactive
O=C(COC(=O)c1cccnc1Cl)Nc1ccc(S(=O)(=O)N2CCOCC2)cc1 | inactive
COc1ccccc1C(=O)N1CC2(C)CC1CC(C)(C)C2 (configuration not stated) | inactive

SMILES | Potency
COc1ccc(OCC(O)CNCCNc2nccc(C(F)(F)F)n2)cc1 (configuration not stated) | inactive
COc1ccccc1/C=N/Nc1nc(C)c(C(C)=O)s1 | inactive
Cc1nn(-c2ncccn2)c2c1C(=O)CC(C)(C)C2Br (configuration not stated) | inactive
COc1ccccc1CNC(=O)COn1nnc2ccc(S(=O)(=O)N3CCOCC3)cc21 | inactive
COc1ccc2c(c1)O/C(=C\c1ccccc1O)C2=O | inactive
CS(=O)(=O)c1ccc(C(=O)NNC(=O)c2cccs2)cc1 | inactive
COc1ccc(C(=O)N2CC3(C)CC2CC(C)(C)C3)cc1OC (configuration not stated) | inactive
COc1ccc(/C=N/NC(=O)c2cc(-c3cccc(C)c3)nc3ccccc23)cc1O | inactive
CCOC(=O)c1ccccc1NC(=O)CSc1nc2c(sc(=S)n2CC)c(=O)[nH]1 | inactive
O=C(O)c1ccccc1/C=N/Nc1ccc(S(=O)(=O)Nc2ccc(Cl)cc2)cc1[N+](=O)[O-] | inactive
C=CCn1c(SCC(=O)NCCCO)nc2sc3c(c2c1=O)CCC3 | inactive
C=CCn1c(CSc2nc3ccccc3s2)nnc1SCC(=O)NCc1ccco1 | inactive
CC1(C)CC2CC(C)(CN2c2ncnc3ccc(Br)cc23)C1 (configuration not stated) | 10 µM (active)
Nc1nnc(SCC(=O)NCC(=O)Nc2ccc(F)c(F)c2F)s1 | inactive
COc1cc2cc(C(=O)N/N=C/c3cccc(OC)c3OC)[nH]c2cc1OC | inactive
CC(=O)Nc1ccc(-c2cn3cccnc3n2)cc1 | inactive
N#CC1=C(N)Oc2cc(N)ccc2C1c1ccccc1 (configuration not stated) | inactive
O=C(Nc1cccc(Br)c1)C1CC(=O)N(C2CCCC2)C1 (configuration not stated) | inactive
O=C(Nc1ccon1)c1nc[nH]c1C(=O)NCc1ccccc1 | inactive
COc1ccccc1OCCCCCCN1CCN(C)CC1 | inactive
O=C1CC[C@@H]2CC3(C[C@@H]4CCN1[C@H]24)Nc1cc([N+](=O)[O-])ccc1NC3=NC1CCCCC1 (some centres not stated) | inactive
COc1ccc(-c2nnc(SC(C)C(=O)NC3CC3)o2)cc1 (configuration not stated) | inactive
O=C(CSc1c2c(nc3ccc(Cl)cc13)CCCC2)NCc1ccco1 | inactive
COc1ccc(C(=O)NCCCN2CCOCC2)cc1Br | inactive
